# Screening results deposited in PubChem by Broad Institute.
# The list is not random: actives were taken first. Their share in the collection is about 2.8%.
# EBV LMP1 NFkB: inhibitors of Epstein-Barr LMP1-induced NF-kappaB reporter | AID 504558 | LMP1-induced NF-kappaB luciferase reporter cells, luminescence | actives 0.69% (n = 350,000) | inhibition, % at 12.5 µM; in the data active means inhibition above about 41%;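 further: 0% = neutral control wells and 100% = reference inhibitor control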
# PAX8 reporter: lowers PAX8-driven luciferase in RMG-I cells; RMG-I TPO-luciferase reporter, SteadyGlo, 24 h; inhibition, % at 12.6 µM; actives 1.2% (n = 360,000);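 active means mean replicate inhibition at least 60% with every replicate also reaching 60%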;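 further: luciferase light reporting Pax8 driven TPO promoter activity; plate controls were median of neutral control wells for no effect and mitoxantrone controls for full effect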
# Glyco luc inh: N-linked glycosylation inhibition | D54 ERlucT glycosylation luciferase reporter, 24 h; percent of 100 nM tunicamycin response | reporter increase, % at 12.5 µM | actives 0.23% (n = 360,000);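 active means mean luciferase reporter signal, scaled so untreated is 0 and the glycosylation-blocking control 100, at or above a set limit in every replicate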;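 further: luciferase carries N-glycosylation sites so blocking glycosylation raises the light; 0% = median of neutral control wells and 100% = median of 100 nM tunicamycin wells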
# HIV Env fusion: blocks HIV Env-driven cell-cell fusion | actives 1.1% (n = 360,000) | HeLa-JRFL Env/CEM21 cell fusion, luciferase | AID 651610 | inhibition, % at 12.3 µM;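 active means mean replicate inhibition score of at least 50 and every replicate individually at or above 50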;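 further: 0% = plate neutral controls and 100% = maraviroc near 300 nM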
# NSD2 HMT inh: NSD2 (human) methyltransferase inhibition | O96028 | actives 0.54% (n = 310,000) | inhibition, % at 12.5 µM | AID 743445 | NSD2 peptide methylation, AlphaScreen, 120 min; in the data active means inhibition above about 50%
# Shn3 inh set2: reduces Shn3 3'UTR luciferase signal in osteoblasts. actives 0.52% (n = 360,000). inhibition, % at 12.5 µM. AID 588674. Clone20 osteoblast Shn3 3'UTR firefly luciferase, 24 h;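 active means mean inhibition of at least 75% with every replicate also reaching 75%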;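 further: 0% = median of neutral control wells and 100% = pilot-screen positive control compound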
# * hit, by the source's call; nt = no result given; ! = not active in a repeat; [ ] = dose if it differs, or a comment.
SMILES,EBV LMP1 NFkB,PAX8 reporter,Glyco luc inh,HIV Env fusion,NSD2 HMT inh,Shn3 inh set2
CC1CN(c2nc3ccccc3nc2C(C#N)C(=O)OC2CCCCC2)CC(C)O1 (stereo not drawn),-6,nt,-4,59*,-1,6
O=C(C[C@@H]1CC[C@@H](NC(=O)c2ccncc2)[C@@H](CO)O1)NCC1CCCCC1,nt,-6,nt,3[16.7 µM],nt,nt
CC(C)NC(=O)N(C)C[C@@H]1Oc2ccc(NS(=O)(=O)c3cn(C)cn3)cc2CC(=O)N([C@H](C)CO)C[C@@H]1C,nt,9,nt,-16[16.7 µM],nt,nt
COC(=O)c1c(CC[C@@H](CO)NC(=O)N2CCC[C@H]2Cn2cc(C3(O)CCCCC3)nn2)oc(C(C)=O)c1C(=O)OC,nt,-4,nt,-19[16.7 µM],nt,nt
C[C@@H]1CN([C@H](C)CO)C(=O)c2cccc(NS(=O)(=O)c3ccc(Cl)cc3)c2O[C@@H]1CN(C)Cc1ccccc1,nt,2,nt,24[16.7 µM],nt,nt
CCCCCc1cc(=O)oc2c(C(CCN3CCCCC3)c3ccc4c(c3)OCO4)c(OC)cc(OC)c12 (stereo not drawn),-11,88*,1,-8,nt,-16
O=C(Nc1ccccc1)C1=C[C@H](c2ccc(C(F)(F)F)cc2)C[C@H](OCCCCO)O1,-8,87*!,0,-22[16.7 µM],nt,-39
CC(C)NC(=O)N(C)C[C@H]1Oc2ccc(NC(=O)C3CCCCC3)cc2CC(=O)N([C@H](C)CO)C[C@H]1C,nt,-4,nt,12[16.7 µM],nt,nt
O=C(C1CC1)N1CC(=O)N2[C@H](CO)[C@@H](c3ccc(C#CC4CCCC4)cc3)[C@H]2C1,nt,9,nt,nt,nt,nt
O=C(O)c1ccc(Nc2nc3c(s2)CCCC3)cc1,39,67*,-21,38,nt,28
Cc1cccc(NC(=O)c2cc3n(n2)C(C(F)(F)F)CC(c2ccc4c(c2)OCO4)N3)c1 (stereo not drawn),-18,nt,-5,106*,nt,-17
O=C1CCn2c1c(O)c1ccccc1c2=O,23,-2,0,-6,26,10
CCOC(=O)c1c(C)[nH]c(C(=O)COC(=O)[C@H](C)N2C(=O)C3CCCCC3C2=O)c1C (stereo partly drawn),-3,-2,-7,-33,0,93*
O=C(CSc1nnnn1-c1ccccc1)Nc1nsc(-c2ccc(Cl)cc2)n1,76*,nt,0,nt,2,53
O=C1CC(SC(=NCc2ccc3c(c2)OCO3)Nc2ccccc2)C(=O)N1 (stereo not drawn),55*,nt,-1,nt,0,-10
O=C(c1ccc(F)cc1)N1CCCCN2[C@@H](CO)[C@H](c3ccc(-c4ccc(F)cc4)cc3)[C@@H]2C1,nt,5,nt,nt,nt,nt
O=C1C=C(Nc2cccc3cccnc23)c2ccccc2C1=O,3,-7,21,-74,104*,-30
O=C(NCc1ccco1)c1ccc(Cn2c(=O)c3sccc3n(Cc3cccc(F)c3)c2=O)cc1,3,-1,-3,90*,nt,0
CC(=O)C1=C(C)NC2=C(C(=O)c3ccccc32)C1c1ccccc1 (stereo not drawn),-1,8,1,64*,10,-11
O=C(c1ccccn1)N1CC=C(c2ccccc2)CC1,9,2,0,8,-1,11
CCC(NS(=O)(=O)c1c(C)[nH]c(=O)[nH]c1=O)C12CC3CC(CC(C3)C1)C2 (stereo not drawn),18,-1,1,80*,1,20
CCCCNC(=S)Nc1ccc2nc3n(c(=O)c2c1)CCCCC3,0,-18,1,10,8,-12
Fc1ccc(-[n+]2nc(Nc3ccccc3)sc2-c2c3ccccc3cc3ccccc23)cc1,1,86*,11,23,nt,57
C[C@H]1CCCCO[C@@H](CN(C)C(=O)c2ccccc2)[C@@H](C)CN([C@@H](C)CO)C(=O)c2cc(NC(=O)Nc3ccc(C(F)(F)F)cc3)ccc2O1,nt,89*,nt,68*[16.7 µM],nt,nt
Cc1cc(/C=N/NC(N)=S)c(C)n1-c1ccc(Br)cc1,6,27,-7,-28,-5,5
COc1ccc(CN(C)C[C@H]2OCCCC[C@@H](C)Oc3ccc(NS(=O)(=O)c4cn(C)cn4)cc3C(=O)N([C@H](C)CO)C[C@@H]2C)cc1,nt,-25,nt,-3[16.7 µM],nt,nt
COc1cccc(NC(=O)C[C@@H]2CC[C@@H]3[C@H](COc4ccc(NC(=O)C5CCC5)cc4C(=O)N3C)O2)c1,nt,13,nt,nt,nt,nt
Cc1ccc2nc(-c3ccc(SCC(=O)Nc4nnc(C)s4)nc3)[nH]c2c1,-11,nt,102*,nt,nt,-24
